# Measurements reported in PubChem BioAssay AID485297 (National Center for Advancing Translational Sciences (NCATS), 2010).
# The campaign covered roughly 320,000 compounds. About 9,100 (2.8%) were called active. A call without a number means that no potency is given here. Not shown: some 3% with an inconclusive outcome. The call rests on the fitted dose curve; in most records, active means well fitted activation curve with a large enough effect; inconclusive means small, poorly fitted or top-dose-only effect; inactive means no such curve, though single readings can be large or run the other way. Only a selection was taken, and actives are over-represented in it overall.
# Experiment: qHTS Assay for Rab9 Promoter Activators; further: nearly all actives have a fitted effect of over 60% in size
# Details: Huh7 Rab9 promoter-luciferase reporter, luminescence, 24 h; series mostly up to 9.22 µM
# Outline: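 Quantitative HTS format; Huh7 Rab9-luciferase reporter cells (1500/well) receive compound 2 h post-plating, incubate 24 h at 37 °C, then get luciferase reagent for 10 min before luminescence reading.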
# Potency means the concentration at half of the fitted maximal effect.
row,Compound,Potency
1,CC1(C)CC(=O)C=C(c2ccc(Cl)c(C(F)(F)F)c2)C1,inactive
2,Cc1ccc(Cn2ccc(NC(=O)C3C4CCC(C4)C3C(=O)O)n2)cc1 (stereo unspecified),inactive
3,Cc1c(C(=O)NNC(=O)c2ccncc2)oc2ccccc12,inactive
4,CCOC(=O)c1sc(N)c(C#N)c1COC(=O)C1=COCCO1,inactive
5,O=C(Nc1ccc2c(c1)OCCO2)C1CCCC1,inactive
6,Cc1ccc(C)c(OCc2cc(C(=O)N3CCN(c4cnccn4)CC3)no2)c1,inactive
7,COc1cccc(C(=O)OCC(=O)c2[nH]c(C)c(C(C)=O)c2C)c1,inactive
8,Cc1ccccc1N/N=C/c1ccc(N2CCOCC2)cc1,2000 nM (active)
9,CC(C)CNS(=O)(=O)c1ccc(C(=O)Nc2ccc3c(c2)OCO3)cc1,inactive
10,Nc1nonc1-c1noc(-c2ccc(Br)o2)n1,inactive
11,CCc1ccccc1NC(=O)CSc1nnc(-c2ccncc2)o1,inactive
12,COc1ccccc1C1=CC(=O)C[C@H](c2ccc(F)cc2)C1,inactive
13,C[C@H](OC(=O)n1ccnc1)[C@@H]1O[C@@]2(C)CCC[C@@H]1O2,inactive
14,O=C(Cc1ccc(F)cc1)N/N=C/c1ccc2c(c1)OCO2,2820 nM (active)
15,Nc1ccc(-n2nncc2-c2ccco2)cc1,inactive
16,Cc1cc(O)cc(O)c1C(=O)Cc1cnn(-c2ccccc2)c1,inactive
17,CCN(CC(=O)NCc1cccs1)C(=O)/C=C/c1ccc(C)cc1,inactive
18,c1ccc(-n2cccc2)c(N2CCCCC2)c1,inactive
19,CN(C(=O)CSc1nnc(-c2ccc3c(c2)OCO3)o1)C1CCS(=O)(=O)C1 (stereo unspecified),inactive
20,CC1CCCCC1NC(=O)COC(=O)Cc1ccc(Cl)cc1 (stereo unspecified),inactive
21,Cc1ccc(NC(=O)CN2CCC(C(N)=O)CC2)cc1[N+](=O)[O-],inactive
22,Cc1cccc(NS(=O)(=O)c2cccc(C(=O)NNC(=O)c3ccccc3O)c2)c1,inactive

row,Compound,Potency
1,CN(C)C(=O)COC(=O)c1cccc(S(=O)(=O)N2CC3(C)CC2CC(C)(C)C3)c1 (stereo unspecified),inactive
2,CCN(CC)S(=O)(=O)c1ccc2[nH]c(=O)cc(C(=O)N(C)C3CCS(=O)(=O)C3)c2c1 (stereo unspecified),inactive
3,COc1ccc(OC)c(S(=O)(=O)Nc2c(C)nn(C)c2C)c1,inactive
4,Cc1cccc(NC(=O)c2ccc3nsnc3c2)c1C,inactive
5,Cc1ccc2c(N)c(C(=O)c3ccccc3)sc2n1,3160 nM (active)
6,O=C(NCC(=O)N1CCN(c2ccccc2F)CC1)c1cccs1,inactive
7,COc1ccc(C(C)(C)C)cc1NC(=O)CCN1C(=O)C2CCCCC2C1=O (stereo unspecified),inactive
8,COc1cc(C(c2c(NC(=O)c3ccco3)sc(C)c2C)N2CCOCC2)cc(OC)c1OC (stereo unspecified),inactive
9,CC1CCN(c2c(NCc3ccc(C(=O)NCc4ccccc4)cc3)c(=O)c2=O)CC1,inactive
10,COc1ccc(/C=N/S(=O)(=O)c2ccccc2)cc1OC,inactive
11,O=C(CNC(=O)c1ccccc1Br)NCCSc1ccc(Br)cc1,inactive
12,O=C(CN(C(=O)CCC(=O)Nc1nccs1)c1ccc(F)cc1)NCc1ccc2c(c1)OCO2,inactive
13,COc1ccccc1C(=O)Nc1ccc(OCC(=O)N2CCCCC2)cc1,inactive
14,O=C(c1cc(-c2cccc(O)c2)on1)N1CCc2ccccc2C1,inactive
15,Cn1sc(NC(=O)c2ccccc2)nc1=O,inactive
16,O=c1oc(-c2ccco2)nc2sc3c(c12)CCCCC3,3550 nM (active)
17,O=C(NC(=S)NC1CCCCC1)c1ccc(Cl)cc1,inactive
18,C=CCN1CCN(C(=O)CCCc2ccccc2)CC1,100 nM (active)
19,O=C(CCNC(=O)c1ccccc1Cl)NCc1ccco1,inactive
20,CC1CCN(c2ccc(-c3ccc(NC(=O)c4ccco4)cc3)nn2)CC1,3550 nM (active)
21,O=S(=O)(NC1CCN(S(=O)(=O)c2ccc3c(c2)OCCO3)CC1)c1c(F)cccc1F,inactive
22,CC(=O)c1c(C)[nH]c(C(=O)N2CCN(S(=O)(=O)c3ccc(F)c(F)c3)CC2)c1C,inactive

row,Compound,Potency
1,O=C(Nc1nnc(C2CC2)s1)c1cc(Cl)sc1Cl,inactive
2,FC(F)(F)c1ccnc(Oc2ccc(C3=NCCS3)cc2)c1,708 nM (active)
3,O=C(Nc1cccc(C(=O)NC2CC2)c1)c1ccc(F)c(S(=O)(=O)N2CCOCC2)c1,inactive
4,Cc1cc(NC(=O)CSc2nnc(-c3ccc(Cl)s3)o2)no1,inactive
5,CC(=O)c1ccc(N2Cc3ccccc3C2)cc1,1780 nM (active)
6,CSc1ncccc1C(=O)Nc1ccc2c(c1)OCO2,inactive
7,O=c1c2cc(-c3ccccc3)sc2nc2n1N=C(c1cccs1)CS2,1120 nM (active)
8,NC(=O)c1ccsc1NC(=O)COC(=O)COc1ccc(C=O)cc1,inactive
9,CC(=O)Nc1ccc(S(=O)(=O)N2CCN(S(=O)(=O)c3cccs3)CC2)cc1,inactive
10,CCC(=O)Nc1ccc(C(=O)Nc2cc(C)on2)cc1,inactive
11,CN(CC(=O)Nc1ccc(Cl)c(C(F)(F)F)c1)C(=O)CCC(=O)c1ccccc1,inactive
12,COc1ccc(C(=O)N2CCN(c3ccc(C(C)=O)cc3F)CC2)cc1S(=O)(=O)NC1CC1,inactive
13,Cc1ccc(C(=O)Nc2nnc(-c3cccs3)s2)cc1C,3550 nM (active)
14,O=C(Nc1cccc(Cl)c1N1CCOCC1)c1ccc2c(c1)OCCO2,inactive
15,O=C(Nc1ccn(Cc2ccccc2)n1)c1cccc(F)c1,1410 nM (active)
16,Cc1ccc(-c2nc(-c3ccncc3)no2)c(C)c1,2510 nM (active)
17,NS(=O)(=O)c1ccccc1NC(=O)c1c(O)c2ccccc2[nH]c1=O,447 nM (active)
18,CCOc1ncccc1C(=O)Nc1ccc(S(=O)(=O)Nc2nc(C)cc(C)n2)cc1,inactive
19,CCS(=O)(=O)Nc1ccc(C(=O)NCCSc2ccccc2)cc1,inactive
20,C/C(=N\NC(=O)c1cccnc1)c1ccc(-c2ccccc2)cc1,inactive
21,Cc1ccc(C(=O)NNC(=O)c2cc3cc4ccccc4nc3s2)cc1,inactive
22,Cc1ccc(C(=O)NNC(=O)c2cccs2)cc1,2820 nM (active)
